# Bioassay records as filed in PubChem.
# Most compounds without a hit are left out; they make up all but 7.9% or so of the library.
# MCF10A rereplic: DNA re-replication induction in MCF 10a cells | MCF 10A DNA re-replication, Hoechst nuclear intensity, 48 h | Potency, µM (top dose mostly 46.1 µM), for the others: at the top dose activity, positive = re-replication, actives largely listed as activators | AID 624296 | 350,000 compounds, 2.9% hits; note: % of control where 0% means no effect; nearly all actives have a fitted effect of over 50% in size
# SW480 rereplic: DNA re-replication induction in SW480 cells; AID 624297; Potency, µM (highest dose often 46.1 µM), inactives show top-dose re-replication activation, usual class: activators; 340,000 compounds, 1.8% hits; SW480 DNA re-replication, Hoechst DNA content imaging, 48 h; note: % of control where 0% means no effect; nearly all actives have a fitted effect of over 55% in size
#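 Readout is total intensity of Hoechst-stained nuclei, excited at 405 nm and collected at 500-530 nm. Compound treatment lasted 48 hr at 37 C in 5% CO2 before staining.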
# KB-V1 MDR tox: KB-V1 MDR subline cytotoxicity; KB-V1 MDR cells viability, CellTiter-Glo, 72 h; Potency, µM (highest dose often 46.1 µM), usual class: cytotoxic; 400,000 compounds, 3.4% hits; note: % is set by controls: 0 for no effect and ±100 for the full control effect; nearly all actives have a fitted effect of over 60% in size
#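 KB-V1, DMEM (no phenol red) + 10% FBS; cpd pin-transferred, titration series; 72 h, 37 degrees C; CellTiter-Glo, luminescence. Data normalized, curve-fit.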
# HT1080 IDH1KD tx: kills HT-1080 cells with IDH1 knockdown; HT-1080 IDH1 knockdown viability, ATP luminescence, 48 h; 360,000 compounds, 2% hits; Potency, µM (top dose mostly 46.1 µM), for the others: at the top dose activity, negative = toxicity, usual class: cytotoxic;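 note: 0% = DMSO wells and -100% = cell-free medium wells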
#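 Assay cells: HT-1080 with IDH1 knockdown, 750 per well, RPMI/5% FBS. Exposure: 48 h at 37 °C following 2 h pre-incubation. Read: CellTiter-Glo luminescence; fitted concentration-response, curve class assigned.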
# KB-3-1 cytotox: kills parental KB-3-1 adenocarcinoma cells | KB-3-1 viability, CellTiter-Glo ATP luminescence, 72 h | Potency, µM (titrated, usually from 46.1 µM), actives largely listed as cytotoxic | 400,000 compounds, 1.4% hits; note: % is set by controls: 0 for no effect and ±100 for the full control effect; nearly all actives have a fitted effect of over 60% in size
#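 72 h, 37 °C compound treatment of KB-3-1 parental cells; CellTiter-Glo added, 10 min, luminescence read. Data corrected against DMSO-only plates and normalized before curve fitting.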
# HT1080NT lethal: kills 2HG-producing HT-1080-NT fibrosarcoma cells | HT-1080-NT fibrosarcoma viability, CellTiter-Glo ATP luminescence, 48 h | Potency, µM (highest dose often 46.1 µM), for inactives: at the highest dose activity, negative = less viability, usual class: cytotoxic | AID 686970 | 360,000 compounds, 1.6% hits;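 note: NT is the 2HG producing partner of a matched IDH1 knockdown line; 0% = DMSO-treated cells and -100% = media-only wells without cells; nearly all actives have a fitted effect of over 55% in size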
#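 Read-out is CellTiter-Glo luminescence after 10 minutes at room temperature, following 48 hours' compound treatment of HT-1080-NT cells (750 cells/well, RPMI, 5% FBS, 37 degrees C).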
# * marks the source's active call; other numbers are inactive results; i = inactive; ? = inconclusive; / = not tested or not shown; [ ] = remark or other dose. Calls come from the whole dose curve; as a rule, active = well fitted curve in the direction sought with a large enough effect; inconclusive = small, poorly fitted or top-dose-only effect, or another doubt; inactive = no such curve, though single readings can be large; an effect the other way counts as inactive or inconclusive. Potency is the fitted concentration of half-maximal effect.
SMILES,MCF10A rereplic,SW480 rereplic,KB-V1 MDR tox,HT1080 IDH1KD tx,KB-3-1 cytotox,HT1080NT lethal
O=C1CSC2(C(=O)N(Cc3ccccc3)c3ccccc32)N1c1ccc(Cl)cc1 (stereo not given),/,/,i,/,?,/
CCc1cc2c(N=Nc3c(O)[nH]c4ccccc34)ncnc2s1,?,-9.3%,6.51µM*,-1.4%,?,-15.6%
Cc1ccc(C)c(Cn2cc(S(=O)(=O)c3ccc(Cl)cc3)c(=O)c3cc(F)ccc32)c1,/,/,i,/,i,/
O=C(CCl)Nc1ccc(Oc2cnc3ccccc3n2)cc1,?,?,14.6µM*,7.08µM*,6.51µM*,?
Cc1cc(C)n2[nH]c(=O)cc2n1,/,/,i,4.0%,i,10.3%
CC1CCCCN1CCCNC(=O)c1ccc2c(c1)sc1nc(-c3ccc(F)cc3)cn12 (stereo not given),/,/,20.6µM*,/,i,/
Cn1sccc1=O,6.4%,1.64µM*,i,?,i,?
COC(=O)C1=C(C)N(Cc2ccccc2)C(=NCc2cccc(Cl)c2)N[C@H]1c1cccc(F)c1,?,?,20.6µM*,?,?,?
CC(=O)Nc1ccc(NC(=O)Cn2cnc3c(cnn3C(C)(C)C)c2=O)cc1,?,-2.5%,i,-2.1%,i,11.8%
COc1ccc(/C=N/N2CCN(c3ccccc3OC)CC2)cc1OC,24.3%,-11.3%,?,0.8%,i,13.3%
Cc1c(C(=O)N(C)C)sc2c1c(=O)n(-c1ccc(F)cc1)c(=O)n2Cc1cc(=O)n2ccccc2n1,/,/,i,/,i,/
C=CCNC(=S)N/N=C/c1ccc(-c2ccc(Cl)cc2Cl)o1,13µM*,16.4µM*,i,?,i,?
O=C(CN1c2ccccc2S(=O)(=O)c2ccccc21)Nc1ccccc1Cl,/,/,i,/,i,/
COc1ccccc1NC(=O)c1nnn(Cc2ccccc2)c1NC(=O)C(F)(F)F,15.4%,-4.0%,20.6µM*,-17.7%,18.4µM*,-0.3%
CC(Oc1ccccc1)C(=O)N[C@@H]1C(=O)N2[C@@H]1SC(C)(C)[C@@H]2C(=O)OCc1ccccc1 (stereo not given in full),/,/,?,/,i,/
CC(C)Oc1ccc(C(CC(=O)NCc2ccco2)c2ccccc2)cc1 (stereo not given),-0.9%,-2.2%,20.6µM*,3.0%,i,-17.0%
COc1cc(SC)ccc1C(=O)NCc1ccccc1,2.9%,-130.5%,20.6µM*,10.1%,i,13.0%
CCCn1c(SCc2nc(N)nc(N3CCCCC3)n2)nc2c1c(=O)n(C)c(=O)n2C,11.2%,-1.0%,i,2.3%,i,6.5%
Cc1ccc(N2C(=O)c3n[nH]c(C)c3C2c2ccccc2Cl)cc1 (stereo not given),/,/,?,/,i,/
CCOCCCNC(=O)/C(C#N)=C/c1ccc(C(=O)OC)cc1,2.7%,22.4%,i,5.8%,i,19.6%
C=C(C)Cn1c(-c2ccccc2)nc2ccccc21,14.4%,2.8%,?,-12.9%,i,2.3%
NC(=O)c1cc(Br)cc2c3c([nH]c12)CCCC3,?,?,16.4µM*,?,8.2µM*,?
O=C(c1ccc2c(c1)N(Cc1cccc(F)c1)C(=O)c1ccccc1S2)N1CCCC1,/,/,i,/,i,/
COc1ccccc1NC(=O)CSc1nc2c(oc3ccccc32)c(=O)n1-c1ccccc1F,/,/,i,/,i,/
O=C(Nc1cc(S(=O)(=O)Nc2ccc(Cl)cc2)ccc1O)c1ccc(S(=O)(=O)N2CCCCCC2)cc1,?,14.2%,i,?,i,-28.9%
SMILES,MCF10A rereplic,SW480 rereplic,KB-V1 MDR tox,HT1080 IDH1KD tx,KB-3-1 cytotox,HT1080NT lethal
COC(=O)C1CCN(c2csc3ccc(C)cc3c2=O)CC1,/,/,?,/,i,/
CCCOc1ccccc1C1CC(=O)NC(C)=C1C(=O)OCC(C)C (stereo not given),16.8%,16.1%,?,?,i,-12.6%
CC(C)(C)c1ccc(CC(=O)N2CCC2(C)C(=O)Nc2cccc3ccccc23)cc1 (stereo not given),/,/,i,?,i,?
CN(C)C1=NC[C@H](Cc2ccccc2)N1CCCC1CCCCC1,14.4%,-55.5%[9.22 µM],i,?,i,-15.7%
O=C(NCCCN=C1NS(=O)(=O)c2ccccc21)c1ccc(S(=O)(=O)N2CCCCC2)cc1,23.1µM*,?,i,?,20.6µM*,?
CCCCCCCCN1C(=O)[C@H](CC(=O)NCc2cccc(C(F)(F)F)c2)C[C@@]2(C(=O)OCC)CCC=C12,/,/,i,?,i,?
Cn1c2ccccc2c2c(C(=O)N3CCN(c4ccc(F)cc4)CC3)cn(C3CCCCC3)c(=O)c21,/,/,i,/,i,/
CN(C)CCN1C(=O)c2oc3ccccc3c(=O)c2C1c1cccc(Br)c1 (stereo not given),-0.2%,-7.4%,10.3µM*,-2.0%,i,0.2%
Cc1ccc(OCc2nnc(SCc3cc(=O)[nH]c4ccccc34)n2-c2ccccc2)cc1,1.0%,4.6%,i,?,i,16.4µM*
O=c1cc(O)c2ccc(O)cc2o1,-1.4%,5.9%,i,-2.6%,i,-14.7%
COc1ccc(C(=O)NCCn2cc(SCC(=O)NCc3ccco3)c3ccccc32)cc1,-22.3%,?,?,?,16.4µM*,-3.9%
